In ChEMBL document CHEMBL2218924, “A broad activity screen in support of a chemogenomic map for kinase signalling research and drug discovery” (Biochem J, 2013) one finds residual activity data, which are given here for 16 compounds.

Experiment [1] concerns the target T1, Dual specificity mitogen-activated protein kinase kinase 6 (Homo sapiens) (UniProt P52564).
T1 sequence (whole entry): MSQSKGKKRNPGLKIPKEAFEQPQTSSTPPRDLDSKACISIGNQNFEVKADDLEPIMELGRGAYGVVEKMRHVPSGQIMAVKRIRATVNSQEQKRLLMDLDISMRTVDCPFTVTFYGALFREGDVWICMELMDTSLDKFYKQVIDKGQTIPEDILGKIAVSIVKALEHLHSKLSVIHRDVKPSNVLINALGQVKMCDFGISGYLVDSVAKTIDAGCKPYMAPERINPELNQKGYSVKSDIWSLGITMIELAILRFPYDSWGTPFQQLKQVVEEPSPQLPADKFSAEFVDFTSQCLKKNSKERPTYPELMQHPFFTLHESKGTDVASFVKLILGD
The note with it: at 1 µM.

Experiment [2] addresses T1, Dual specificity mitogen-activated protein kinase kinase 6 (Homo sapiens). The following applies: at 10 µM.
Experiment [3] has as its target T2, Dual specificity mitogen-activated protein kinase kinase 7 (Homo sapiens) (UniProt O14733).
T2 sequence (whole entry): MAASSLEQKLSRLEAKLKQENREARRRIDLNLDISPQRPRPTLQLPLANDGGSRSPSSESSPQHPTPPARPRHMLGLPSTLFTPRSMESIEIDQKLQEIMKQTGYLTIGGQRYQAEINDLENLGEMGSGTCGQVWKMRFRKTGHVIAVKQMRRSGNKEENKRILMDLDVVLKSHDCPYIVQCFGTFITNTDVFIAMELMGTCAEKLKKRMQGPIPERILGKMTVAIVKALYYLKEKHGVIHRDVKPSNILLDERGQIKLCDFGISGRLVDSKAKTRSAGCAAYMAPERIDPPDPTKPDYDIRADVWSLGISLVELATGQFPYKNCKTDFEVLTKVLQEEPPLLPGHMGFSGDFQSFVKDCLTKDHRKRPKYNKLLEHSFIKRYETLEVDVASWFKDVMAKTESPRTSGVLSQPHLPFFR
The note with it: at 1 µM.

The target of experiment [4] is T2, Dual specificity mitogen-activated protein kinase kinase 7 (Homo sapiens). The note with it: at 10 µM.
Experiment [5] has as its target Myosin light chain kinase, smooth muscle (Homo sapiens) (UniProt Q15746). The following applies: at 1 µM.
Experiment [6] shares this target. The following applies: at 10 µM.
The target of experiment [7] is Mitogen-activated protein kinase kinase kinase 9 (Homo sapiens) (UniProt P80192). The following applies: at 1 µM.
The target is the same in experiment [8]. The note with it: at 10 µM.
The target of experiment [9] is Serine/threonine-protein kinase MRCK alpha (Homo sapiens) (UniProt Q5VT25). The following applies: at 1 µM.
Experiment [10] addresses Serine/threonine-protein kinase MRCK beta (Homo sapiens) (UniProt Q9Y5S2). The following applies: at 1 µM.
Experiment [11] has the same target. The note with it: at 10 µM.
The target in experiment [12] is Ribosomal protein S6 kinase alpha-5 (Homo sapiens) (UniProt O75582). The note with it: at 10 µM.
The target in experiment [13] is Ribosomal protein S6 kinase alpha-4 (Homo sapiens) (UniProt O75676). The note with it: at 1 µM.
Experiment [14] shares this target. The note with it: at 10 µM.
The target in experiment [15] is SRSF protein kinase 3 (Homo sapiens) (UniProt Q9UPE1). The note with it: at 1 µM.
The target is the same in experiment [16]. The following applies: at 10 µM.
The target in experiment [17] is T3, Serine/threonine-protein kinase 4 (Homo sapiens) (UniProt Q13043).
T3 sequence (whole entry): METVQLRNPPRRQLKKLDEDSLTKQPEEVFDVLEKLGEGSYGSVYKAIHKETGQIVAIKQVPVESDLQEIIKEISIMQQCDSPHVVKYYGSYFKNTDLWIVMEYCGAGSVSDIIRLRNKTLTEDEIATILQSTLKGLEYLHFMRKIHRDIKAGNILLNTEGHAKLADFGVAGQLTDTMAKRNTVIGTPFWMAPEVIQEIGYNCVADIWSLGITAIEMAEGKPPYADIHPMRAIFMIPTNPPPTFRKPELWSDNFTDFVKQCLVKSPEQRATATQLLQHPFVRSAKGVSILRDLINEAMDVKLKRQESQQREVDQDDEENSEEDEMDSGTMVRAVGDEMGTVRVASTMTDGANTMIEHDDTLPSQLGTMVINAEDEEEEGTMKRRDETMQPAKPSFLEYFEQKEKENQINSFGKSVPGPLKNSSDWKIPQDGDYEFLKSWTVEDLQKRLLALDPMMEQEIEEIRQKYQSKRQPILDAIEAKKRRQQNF
The note with it: at 1 µM.

Experiment [18] deals with T3, Serine/threonine-protein kinase 4 (Homo sapiens). The following applies: at 10 µM.
The target in experiment [19] is Serine/threonine-protein kinase MRCK alpha (Homo sapiens) (UniProt Q5VT25). The note with it: at 10 µM.
Experiment [20] has as its target Ribosomal protein S6 kinase alpha-5 (Homo sapiens) (UniProt O75582). The following applies: at 1 µM.

Sequence of SRSF protein kinase 3 (Homo sapiens) (Q9UPE1 whole entry): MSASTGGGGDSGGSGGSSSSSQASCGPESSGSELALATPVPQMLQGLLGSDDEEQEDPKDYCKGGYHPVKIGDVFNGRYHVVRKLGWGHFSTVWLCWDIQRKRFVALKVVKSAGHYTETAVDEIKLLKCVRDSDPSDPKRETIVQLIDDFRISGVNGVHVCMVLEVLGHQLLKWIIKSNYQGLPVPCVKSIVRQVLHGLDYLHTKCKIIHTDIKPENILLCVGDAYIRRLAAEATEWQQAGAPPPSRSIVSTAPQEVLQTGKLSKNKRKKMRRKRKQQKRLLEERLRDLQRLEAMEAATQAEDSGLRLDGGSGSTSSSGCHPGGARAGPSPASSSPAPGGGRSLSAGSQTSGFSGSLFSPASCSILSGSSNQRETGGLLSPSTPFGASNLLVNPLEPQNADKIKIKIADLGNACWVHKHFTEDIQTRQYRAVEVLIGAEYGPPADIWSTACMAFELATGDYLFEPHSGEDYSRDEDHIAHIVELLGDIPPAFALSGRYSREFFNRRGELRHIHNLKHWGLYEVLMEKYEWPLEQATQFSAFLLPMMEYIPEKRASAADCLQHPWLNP
Sequence of Ribosomal protein S6 kinase alpha-4 (Homo sapiens) (O75676 whole entry, looked up): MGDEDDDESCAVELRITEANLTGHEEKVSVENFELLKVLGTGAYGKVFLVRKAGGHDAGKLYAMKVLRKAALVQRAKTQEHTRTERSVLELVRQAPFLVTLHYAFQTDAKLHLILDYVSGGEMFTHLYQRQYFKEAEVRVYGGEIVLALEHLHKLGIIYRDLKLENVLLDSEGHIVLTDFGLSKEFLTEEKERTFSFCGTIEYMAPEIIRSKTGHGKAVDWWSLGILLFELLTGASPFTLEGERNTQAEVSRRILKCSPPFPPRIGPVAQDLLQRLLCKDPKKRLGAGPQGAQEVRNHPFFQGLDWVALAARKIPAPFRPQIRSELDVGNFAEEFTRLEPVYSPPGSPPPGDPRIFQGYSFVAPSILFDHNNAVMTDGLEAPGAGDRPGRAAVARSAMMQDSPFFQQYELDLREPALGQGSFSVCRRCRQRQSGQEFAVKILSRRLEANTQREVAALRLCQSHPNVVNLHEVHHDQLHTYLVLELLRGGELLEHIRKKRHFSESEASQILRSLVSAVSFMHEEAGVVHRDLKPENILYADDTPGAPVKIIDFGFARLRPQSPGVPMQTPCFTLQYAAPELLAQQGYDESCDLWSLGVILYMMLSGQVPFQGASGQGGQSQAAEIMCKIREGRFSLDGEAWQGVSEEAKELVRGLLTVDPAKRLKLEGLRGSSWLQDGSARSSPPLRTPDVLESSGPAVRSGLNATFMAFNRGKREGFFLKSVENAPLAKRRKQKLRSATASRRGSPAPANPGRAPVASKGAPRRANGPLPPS
Sequence of Mitogen-activated protein kinase kinase kinase 9 (Homo sapiens) (P80192 whole entry, looked up): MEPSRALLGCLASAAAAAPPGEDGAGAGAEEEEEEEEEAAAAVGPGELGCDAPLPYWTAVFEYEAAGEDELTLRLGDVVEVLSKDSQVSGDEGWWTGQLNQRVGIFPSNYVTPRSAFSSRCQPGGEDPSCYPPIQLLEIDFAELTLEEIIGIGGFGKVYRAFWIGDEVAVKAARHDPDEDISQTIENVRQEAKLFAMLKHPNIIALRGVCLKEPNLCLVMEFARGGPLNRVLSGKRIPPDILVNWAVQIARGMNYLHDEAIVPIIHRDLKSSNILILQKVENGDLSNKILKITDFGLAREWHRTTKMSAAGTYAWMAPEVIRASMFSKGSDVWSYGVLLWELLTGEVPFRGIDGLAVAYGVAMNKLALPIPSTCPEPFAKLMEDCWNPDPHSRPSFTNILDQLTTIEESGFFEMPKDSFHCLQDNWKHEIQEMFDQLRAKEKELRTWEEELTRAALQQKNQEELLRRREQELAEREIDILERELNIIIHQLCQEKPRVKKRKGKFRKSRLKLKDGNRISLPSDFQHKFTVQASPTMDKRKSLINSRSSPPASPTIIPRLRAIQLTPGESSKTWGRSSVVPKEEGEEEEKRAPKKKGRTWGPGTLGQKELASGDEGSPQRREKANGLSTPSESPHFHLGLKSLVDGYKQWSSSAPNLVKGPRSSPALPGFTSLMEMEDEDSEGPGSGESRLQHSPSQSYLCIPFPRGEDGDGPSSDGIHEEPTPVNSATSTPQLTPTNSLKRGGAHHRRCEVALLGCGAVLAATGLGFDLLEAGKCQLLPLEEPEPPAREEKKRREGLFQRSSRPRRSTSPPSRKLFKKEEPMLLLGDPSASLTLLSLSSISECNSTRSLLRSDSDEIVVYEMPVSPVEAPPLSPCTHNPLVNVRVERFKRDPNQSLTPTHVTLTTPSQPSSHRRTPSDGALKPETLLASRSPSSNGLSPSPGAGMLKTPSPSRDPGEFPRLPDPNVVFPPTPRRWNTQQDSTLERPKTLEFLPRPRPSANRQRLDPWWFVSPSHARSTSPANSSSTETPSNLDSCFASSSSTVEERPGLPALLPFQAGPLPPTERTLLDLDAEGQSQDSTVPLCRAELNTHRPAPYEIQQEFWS
Sequence of Myosin light chain kinase, smooth muscle (Homo sapiens) (Q15746 whole entry): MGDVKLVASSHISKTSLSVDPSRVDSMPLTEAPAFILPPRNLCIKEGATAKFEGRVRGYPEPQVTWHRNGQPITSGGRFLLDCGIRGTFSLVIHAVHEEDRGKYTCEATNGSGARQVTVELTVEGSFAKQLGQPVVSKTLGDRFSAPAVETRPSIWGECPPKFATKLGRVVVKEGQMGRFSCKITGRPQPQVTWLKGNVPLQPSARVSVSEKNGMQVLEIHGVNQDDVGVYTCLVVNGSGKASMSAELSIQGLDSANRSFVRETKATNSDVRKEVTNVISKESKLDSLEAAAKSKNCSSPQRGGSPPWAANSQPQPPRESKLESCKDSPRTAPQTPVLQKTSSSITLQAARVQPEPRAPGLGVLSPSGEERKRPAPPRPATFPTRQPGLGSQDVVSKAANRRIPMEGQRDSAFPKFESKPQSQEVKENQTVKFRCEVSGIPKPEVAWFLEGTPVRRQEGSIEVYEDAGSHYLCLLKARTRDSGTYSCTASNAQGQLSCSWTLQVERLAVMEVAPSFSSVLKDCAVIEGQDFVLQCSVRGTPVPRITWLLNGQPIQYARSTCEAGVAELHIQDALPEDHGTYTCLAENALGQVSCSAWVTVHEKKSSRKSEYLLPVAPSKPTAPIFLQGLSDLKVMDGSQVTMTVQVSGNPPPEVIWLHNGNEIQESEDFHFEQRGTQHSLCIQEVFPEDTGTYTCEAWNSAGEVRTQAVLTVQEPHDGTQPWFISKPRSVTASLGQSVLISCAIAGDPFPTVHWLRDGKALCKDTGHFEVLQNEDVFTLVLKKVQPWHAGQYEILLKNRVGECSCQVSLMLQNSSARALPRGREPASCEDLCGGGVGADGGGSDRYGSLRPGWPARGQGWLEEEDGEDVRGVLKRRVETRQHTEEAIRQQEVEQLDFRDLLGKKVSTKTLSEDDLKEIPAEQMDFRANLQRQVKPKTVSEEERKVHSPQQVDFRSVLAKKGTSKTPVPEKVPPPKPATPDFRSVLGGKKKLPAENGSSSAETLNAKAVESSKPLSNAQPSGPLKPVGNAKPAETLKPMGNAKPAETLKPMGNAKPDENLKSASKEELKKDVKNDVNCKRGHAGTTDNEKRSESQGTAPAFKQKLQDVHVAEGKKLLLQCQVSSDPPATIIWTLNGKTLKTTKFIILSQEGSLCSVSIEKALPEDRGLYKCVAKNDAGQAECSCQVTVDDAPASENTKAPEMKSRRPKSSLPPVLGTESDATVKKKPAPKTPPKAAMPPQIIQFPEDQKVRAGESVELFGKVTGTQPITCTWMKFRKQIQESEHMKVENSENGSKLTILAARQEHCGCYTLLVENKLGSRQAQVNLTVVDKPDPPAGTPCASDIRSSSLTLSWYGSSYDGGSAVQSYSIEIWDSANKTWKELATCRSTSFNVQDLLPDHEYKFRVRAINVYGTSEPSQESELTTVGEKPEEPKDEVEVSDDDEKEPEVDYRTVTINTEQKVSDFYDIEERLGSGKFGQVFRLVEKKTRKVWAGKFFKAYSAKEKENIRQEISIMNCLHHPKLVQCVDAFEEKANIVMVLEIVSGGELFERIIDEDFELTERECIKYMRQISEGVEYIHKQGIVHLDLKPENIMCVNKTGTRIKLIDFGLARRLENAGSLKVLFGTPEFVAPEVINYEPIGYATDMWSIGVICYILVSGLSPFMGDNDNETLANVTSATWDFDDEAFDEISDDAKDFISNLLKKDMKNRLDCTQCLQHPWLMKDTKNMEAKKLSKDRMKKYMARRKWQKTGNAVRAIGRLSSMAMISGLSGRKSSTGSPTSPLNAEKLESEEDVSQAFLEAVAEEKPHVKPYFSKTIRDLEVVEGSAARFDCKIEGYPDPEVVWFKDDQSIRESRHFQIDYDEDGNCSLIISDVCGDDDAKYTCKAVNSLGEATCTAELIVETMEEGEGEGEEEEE

`O=c1cc(N2CCNCC2)oc2c(-c3ccccc3)cccc12`: the residual activity in experiment [1] came out at 92%; in [2], 89%; in experiment [3] it was 100%; in [4], 79%; in [5] it was 93%; in [6], 95%. The residual activity in experiment [7] was determined as 88%; in experiment [8] it was 104%; in experiment [9] it was 86%; in [10], 93%; in [11], 76%; in [12], 94%. Besides, the residual activity in experiment [13] is 93%; in experiment [14], 103%; in [15], 103%; in [16], 89%; in [17], 98%; in experiment [18] it was 99%.
Take `O=c1c(-c2ccc(F)cc2)c(-c2ccncc2)[nH]n1-c1ccc(Cl)cc1`: the residual activity in experiment [1] came to 74%; in experiment [2] it was 0%; in experiment [3], 77%; in [4] it was 22%; in experiment [9], 119%.
With `O=C1Nc2ccc(Cl)cc2/C1=C/c1cc(Cl)c(O)c(Cl)c1`, the residual activity in experiment [1] stood at 82%; in experiment [2], 38%; in [3], 95%; in experiment [4], 61%; in experiment [5], 39%; in experiment [6], 37%. The residual activity in [7] was found to be 56%; in [8], 18%; in experiment [9], 99%; in experiment [19] it was 96%; in experiment [10], 80%; in experiment [11] it was 67%. The residual activity in [13] was 84%; in [14], 51%; in experiment [15], 100%; in [16] it was 71%; in experiment [17], 41%; in experiment [18], 12%.
Consider `O=C1NC(=O)C(c2cn(CCCO)c3ncccc23)=C1c1cnccn1`, for which the residual activity in [1] amounted to 85%; in experiment [2], 77%; in [3], 100%; in [4], 99%; in experiment [5] it was 84%; in experiment [6], 78%. In addition, the residual activity in [7] amounted to 75%; in [8], 55%; in experiment [17], 77%; in [18], 60%.
Consider `O=C1Cc2c([nH]c3ccc([N+](=O)[O-])cc23)-c2ccccc2N1`, for which the residual activity came to 79% in [1]; 77% in [2]; 73% in [3]; 7% in [7]; 5% in experiment [8]; 60% in experiment [9]. Moreover, the residual activity amounted to 79% in experiment [19]; 48% in experiment [10]; 57% in experiment [11]; 108% in experiment [20]; 107% in [12]; 100% in [15]. The values for the residual activity in experiment [16], in [17] and in experiment [18] were 100%, 33% and 30%, respectively.
Take `CN(C)S(=O)(=O)c1ccc2c(c1)/C(=C/c1cc3c([nH]1)CCCC3)C(=O)N2`: the residual activity amounted to 91% in experiment [1]; 82% in experiment [3]; 95% in experiment [4]; 88% in experiment [6]; 84% in experiment [7]; 64% in [8]. The residual activity in experiment [20] turned out to be 115%; in experiment [12], 125%; in experiment [14], 94%; in experiment [15] it was 98%; in experiment [16], 77%; in experiment [17], 23%. In addition, in experiment [18], the residual activity turned out to be 2%.
Consider `COc1ccc2c(c1)c(C1=C(c3c[nH]c4ccccc34)C(=O)NC1=O)cn2CCCN(C)C`, for which the residual activity in experiment [1] was 110%; in [4] it was 104%; in experiment [5], 51%; in [6], 15%; in [7], 63%; in experiment [8] it was 15%. Also, the residual activity in experiment [9] is 74%; in experiment [19], 80%; in [10], 80%; in experiment [11], 41%; in experiment [20] it was 37%; in [12] it was 4%. For the same compound, the residual activity in experiment [13] was 39%; in experiment [14] it was 5%; in experiment [16], 52%; in experiment [17] it was 64%; in experiment [18], 25%.
On to `CCOC(=O)c1c(C)[nH]c(/C=C2\C(=O)Nc3ccccc32)c1C`, for which the residual activity came to 85% in [1]; 84% in [3]; 85% in experiment [4]; 90% in experiment [5]; 78% in experiment [6]; 43% in [7]. Moreover, the residual activity in experiment [8] amounted to 39%; in [10], 91%; in experiment [11], 83%; in [12] it was 97%; in experiment [13], 87%; in experiment [14], 91%. Also, the values for the residual activity in [15] and in experiment [16] were 95% and 90%, respectively.
On to `Nc1ncnc2[nH]nc(Nc3ccc(F)cc3)c12`, for which the residual activity worked out at 74% in experiment [2]; 100% in experiment [5]; 78% in experiment [6]; 60% in [7]; 12% in experiment [8]; 117% in experiment [9]. The residual activity amounted to 106% in experiment [19]; 95% in [10]; 106% in [11]; 117% in experiment [20]; 97% in [12]; 92% in experiment [13]. The residual activity in experiment [14] worked out at 74%; in experiment [15] it was 98%; in experiment [16], 76%; in experiment [17] it was 72%.
For `Cn1sc(=O)n(Cc2ccccc2)c1=O`, the residual activity in [5] was found to be 90%; in [6], 91%; in experiment [7], 92%; in [8] it was 88%; in [9], 98%; in experiment [19], 92%. Besides, the residual activity in experiment [10] was 73%; in experiment [11], 81%; in experiment [13], 96%; in [14], 85%.
Regarding `COc1cc2ncnc(Nc3cccc(Cl)c3)c2cc1OC`, the residual activity was determined as 47% in experiment [1]; 26% in experiment [2]; 64% in experiment [5]; 28% in experiment [6]; 76% in [7]; 21% in [8]. For the same compound, the residual activity is 107% in experiment [9]; 111% in experiment [19]; 102% in [10]; 104% in experiment [11]; 103% in experiment [20]; 102% in [12]. For the same compound, the residual activity in [15] came out at 104%; in experiment [16] it was 22%; in [18] it was 74%.
Take `Oc1cccc(-c2nc(N3CCOCC3)c3oc4ncccc4c3n2)c1`: the residual activity in experiment [1] was found to be 91%; in experiment [5], 71%; in experiment [6], 72%; in experiment [7], 90%; in [8], 99%; in [9] it was 97%. The residual activity worked out at 91% in [19]; 91% in experiment [10]; 85% in experiment [11]; 130% in [20]; 90% in experiment [12]; 92% in experiment [16]. The residual activity in experiment [17] and in experiment [18] was 97% throughout.
Regarding `COc1ccc(CNC(=O)Nc2ncc([N+](=O)[O-])s2)cc1`, the residual activity in experiment [6] came out at 76%; in experiment [9], 118%; in [19], 104%; in experiment [20], 114%; in experiment [12], 129%; in [17], 108%. For the same compound, in experiment [18], the residual activity worked out at 105%.
For `COc1ccc(-c2cnc3c(-c4ccsc4)cnn3c2)cc1`, the residual activity in experiment [1] amounted to 73%; in experiment [3], 74%; in experiment [4], 86%; in experiment [19] it was 99%; in experiment [12], 94%; in experiment [13], 95%. The residual activity in [14] was determined as 95%.
For `CCCC(=O)Oc1ccc2[nH]c(C(=O)c3cc4ccccc4[nH]3)cc2c1`, the residual activity was 99% in experiment [1]; 104% in [3]; 81% in [4]; 90% in experiment [5]; 97% in [6]; 80% in [7]. The residual activity in experiment [8] was found to be 88%; in [9], 102%; in experiment [19] it was 102%; in [10], 92%; in experiment [11], 79%; in [12], 103%. The residual activity in experiment [13] was 94%; in [14] it was 99%; in [16], 88%; in experiment [17], 94%; in [18] it was 103%.
For `O=C1Nc2ccccc2/C1=C\c1c(Cl)[nH]c2ccccc12`, the residual activity was determined as 77% in [4]; 11% in experiment [6]; 62% in experiment [8]; 100% in experiment [20]; 71% in [12]; 59% in [14]. Further, the residual activity stood at 51% in [17] and 63% in experiment [18].
